This is a sample that favours compounds with a hit; in the whole collection about 2.9% have one here.
sPLA2-III inh = Inhibits HGIII-sPLA2 liposome hydrolysis, primary screen; QFRET BODIPY PC-A2 liposome hydrolysis, fluorescence; inhibition, % at 12.2 µM; 370,000 compounds, 0.56% hits; AID 743126;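 active = inhibition above mean plus 3 SD of compounds lying within the high and low control bounds, cut at about 19% in these data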
Target sequence (Q9NZ20 whole entry, looked up): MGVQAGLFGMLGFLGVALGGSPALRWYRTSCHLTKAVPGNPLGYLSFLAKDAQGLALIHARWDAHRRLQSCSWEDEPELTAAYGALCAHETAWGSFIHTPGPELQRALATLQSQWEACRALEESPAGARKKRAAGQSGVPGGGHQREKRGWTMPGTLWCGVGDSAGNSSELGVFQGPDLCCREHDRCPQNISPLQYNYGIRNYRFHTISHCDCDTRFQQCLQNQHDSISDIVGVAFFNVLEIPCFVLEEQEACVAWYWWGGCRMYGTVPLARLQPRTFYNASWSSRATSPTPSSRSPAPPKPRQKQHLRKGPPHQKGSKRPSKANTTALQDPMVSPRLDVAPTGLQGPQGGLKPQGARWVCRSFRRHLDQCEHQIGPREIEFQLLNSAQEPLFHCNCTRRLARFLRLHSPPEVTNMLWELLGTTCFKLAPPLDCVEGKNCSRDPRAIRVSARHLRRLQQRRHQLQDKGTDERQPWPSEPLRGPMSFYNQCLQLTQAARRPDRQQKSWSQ
Myeloid diff MLP = compounds promoting myeloid differentiation | ER-HoxA9 myeloid progenitors, lysozyme-GFP differentiation, flow cytometry | calls only at 10 µM | 360,000 compounds, 1% hits | AID 624256;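 active = normalized GFP-positive differentiation at or above the plate's own cutoff, the solvent-only control mean plus 3 SD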;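 note: cells exposed to compound for four days before flow analysis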
ABHD5-PLIN5 inh = blocks binding of human ABHD5 to perilipin-5; Q00G26+Q8WTS1; Split G. princeps luciferase complementation, luminescence, 4 h; inhibition, % at 4 µM; 360,000 compounds, 0.78% hits;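 active = inhibition above the mean inhibition across every tested compound plus 3 SD, cut at about 22% in these data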
DAGLB inhibitor = blocks human DAGLB lipase activity | Q8NCG7 | HEK293T DAGLB membrane lysate, EnzChek fluorogenic substrate | inhibition, % at 5.17 µM | 340,000 compounds, 0.059% hits; in the data active = inhibition above about 34%
H9c2 protect = modulators protecting cardiomyocytes from myocardial damage; 360,000 compounds, 0.63% hits; H9c2 cardiomyocytes, H2O2 injury protection, ATPLite, 2 h; protection from H2O2 cell death, % at 20 µM; AID 588492;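 active = compounds giving at least 50% protection of heart cells from peroxide-induced death in the single-dose screen, raw or plate-pattern-corrected value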
Rtt109 Vps75 = C. albicans Rtt109 histone acetyltransferase inhibition; 330,000 compounds, 0.16% hits; inhibition, % at 34.9 µM; purified Rtt109/Vps75, ThioGlo CoA-SH fluorescence, 4 h; AID 540336;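 active = inhibition of at least 50% in every replicate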
ABHD5 PLIN5 conf = confirmation of human ABHD5-PLIN5 interaction inhibitors. shares compounds with ABHD5-PLIN5 inh. biochemical ABHD5-PLIN5 interaction, luminescence. inhibition, % at 4 µM. 2,200 compounds, 67% hits. AID 651612; in the data active = inhibition above about 23%
HNF4 counter = active in HNF4 split-luciferase counter-screen for ABHD5-PLIN5 inhibitors | HNF4 dimerization, luminescence, biochemical | 2,200 compounds, 77% hits | AID 651674 | inhibition, % at 4 µM | shares compounds with ABHD5-PLIN5 inh;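 active = mean inhibition across replicate wells exceeding the computed hit threshold, cut at about 13% in these data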;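 note: light from luciferase halves that rejoin when HNF4 fusion proteins dimerize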
Of the large screens only hits and unclear results are named; the others gave an inactive call (follow-up assays come after a bar, where shown).

Cc1ccccc1-c1nc(CS(=O)(=O)CC(=O)N2CCN(C)CC2)c(C)o1	none
COc1cc(C(C2C(=O)CC(C)(C)CC2=O)C2C(=O)CC(C)(C)CC2=O)ccc1OC(C)=O	ABHD5-PLIN5 inh 25 | ABHD5 PLIN5 conf 37 | HNF4 counter 33
Cc1cc(NC(=O)CSc2nnc(-c3ccc(S(=O)(=O)N4CCCC4)cc3)n2C)no1	none
O/N=C/c1cn(-c2ccccc2)nc1-c1cccnc1	none
Cc1cc(=O)c(C(=O)O)cn1Nc1ccc(F)cc1	none
COc1ccc(-c2nnn(CC(=O)c3ccc4c(c3)OCCO4)n2)cc1OC	none
CCOc1ccc(C(=O)NC2C(=O)N3C(C(=O)O)=C(COC(C)=O)CSC23)cc1OCC (stereo unspecified)	ABHD5-PLIN5 inh 31.9 | ABHD5 PLIN5 conf inactive | HNF4 counter 29.2
COc1cc(OC)cc(-c2c(C#Cc3ccsc3)c3cc(-c4ccc5c(c4)OCO5)ccc3n2C)c1	ABHD5-PLIN5 inh 97.8 | ABHD5 PLIN5 conf inactive | HNF4 counter inactive
CC(=O)Oc1ccc(OC(C)=O)c2c1CC(C)=C(C)C2	ABHD5-PLIN5 inh 30.6 | ABHD5 PLIN5 conf 32.5 | HNF4 counter 23.9
O=C(CC(Nc1ccccc1Cl)C(=O)O)c1ccccc1 (stereo unspecified)	ABHD5-PLIN5 inh 82.6 | ABHD5 PLIN5 conf 29.1 | HNF4 counter 96.6
OC1CC2CCC(C1)N2CCCN1c2ccccc2Sc2ccc(Cl)cc21 (stereo unspecified)	ABHD5-PLIN5 inh 27 | ABHD5 PLIN5 conf inactive | HNF4 counter 16
N#Cc1cc(Sc2ccccn2)c(Sc2ccccn2)cc1C#N	Myeloid diff MLP inconclusive
C[C@H]1C(=O)[C@]23C[C@H]1CC[C@H]2[C@]1(C)[C@@H](O)CC[C@@](C)(C(=O)O)[C@H]1C[C@@H]3O	none (no result: Myeloid diff MLP, ABHD5-PLIN5 inh, DAGLB inhibitor, H9c2 protect, Rtt109 Vps75)
O=C(NC1CCCCC1)C(c1ccccc1)n1c(=O)c(-c2ccco2)nc2ccccc21 (stereo unspecified)	ABHD5-PLIN5 inh 86.5 (no result: DAGLB inhibitor, H9c2 protect, Rtt109 Vps75) | ABHD5 PLIN5 conf 96.6 | HNF4 counter 54.3
COc1cc(C=C2CCCC(=Cc3ccc(OCC4CO4)c(OC)c3)C2=O)ccc1OCC1CO1 (stereo unspecified)	Myeloid diff MLP inconclusive, ABHD5-PLIN5 inh 24, H9c2 protect 81 (no result: Rtt109 Vps75) | ABHD5 PLIN5 conf 37 | HNF4 counter 21
CCCc1nc(C)c2c(=O)[nH]c(-c3cc(S(=O)(=O)N4CCN(CC)CC4)ccc3OCC)nn12	ABHD5-PLIN5 inh 62 | ABHD5 PLIN5 conf 68 | HNF4 counter 29
CCOC(=O)c1ccc(N=c2sc(C(=O)OC)cc(=O)n2-c2ccc(C(=O)OCC)cc2)cc1	ABHD5-PLIN5 inh 34 | ABHD5 PLIN5 conf 92 | HNF4 counter 88
Cn1c(=O)c(=O)n(C)c2cc(N3CCCCC3)c(NS(=O)(=O)c3ccc(Br)cc3)cc21	none
COc1ccc(C(=O)CC(=O)c2ccc(OC)cc2)cc1	none
Cc1cccc(C)c1NC(=O)C(c1ccccc1F)n1c(=O)c(-c2ccco2)nc2ccccc21 (stereo unspecified)	ABHD5-PLIN5 inh 85.6 (no result: DAGLB inhibitor, H9c2 protect, Rtt109 Vps75) | ABHD5 PLIN5 conf 76.1 | HNF4 counter 27.7
Cc1ccc(CCN2CC(C(=O)NCc3ccc4c(c3)OCO4)CC2=O)cc1 (stereo unspecified)	none
CCCCCNC(=O)C(C1CC1)n1c(=O)c(-c2ccco2)nc2ccccc21 (stereo unspecified)	ABHD5-PLIN5 inh 31.3 (no result: DAGLB inhibitor, H9c2 protect, Rtt109 Vps75) | ABHD5 PLIN5 conf 61.2 | HNF4 counter 23.2
CC1=C(C)CS(=O)N(S(=O)(=O)c2ccccc2)C1 (stereo unspecified)	ABHD5-PLIN5 inh 57.7 | ABHD5 PLIN5 conf 72.1 | HNF4 counter 101.1
